Test results published in PubChem BioAssay (NCATS).
Results filed as inconclusive are left out. Activity calls are given as the source filed them. Unless noted, the call rests on the fitted dose curve.

Molecular target: Peroxisome proliferator-activated receptor gamma (Homo sapiens) (UniProt P37231)
Sequence (P37231 whole entry, looked up): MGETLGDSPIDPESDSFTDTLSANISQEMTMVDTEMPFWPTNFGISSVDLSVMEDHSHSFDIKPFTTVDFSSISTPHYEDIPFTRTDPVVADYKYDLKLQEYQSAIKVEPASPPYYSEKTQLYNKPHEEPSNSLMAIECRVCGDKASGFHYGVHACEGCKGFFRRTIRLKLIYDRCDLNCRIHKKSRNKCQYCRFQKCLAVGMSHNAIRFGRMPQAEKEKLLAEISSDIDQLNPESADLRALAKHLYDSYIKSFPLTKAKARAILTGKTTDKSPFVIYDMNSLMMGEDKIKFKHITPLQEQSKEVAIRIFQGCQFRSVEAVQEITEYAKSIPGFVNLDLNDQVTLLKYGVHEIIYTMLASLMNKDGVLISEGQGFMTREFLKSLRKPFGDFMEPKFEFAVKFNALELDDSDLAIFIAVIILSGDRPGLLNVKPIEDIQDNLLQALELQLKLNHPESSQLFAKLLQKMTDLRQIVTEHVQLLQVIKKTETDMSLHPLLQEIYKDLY
Assay: qHTS assay for small molecule agonists of peroxisome proliferator-activated receptor gamma signaling (AID 588536; active means well fitted curve in the direction sought with a large enough effect in the signal ratio, with a control signal flat, not every such curve was filed as active; the % refers to the signal ratio;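 further: 0% = DMSO basal wells and 100% = rosiglitazone at 2 µM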)
Conditions: HEK293 PPARg-UAS-bla, beta-lactamase ratio, 16 h, percent of rosiglitazone response, DMSO as zero; series mostly up to 76.7 µM
In short: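 Ratiometric blue/green fluorescence (405 nm excitation; 460 and 530 nm emission) from CCF4-loaded HEK293 reporter cells serves as signal. Exposure to test compounds lasts 16 h at 37 C in medium containing 1% charcoal/dextran-treated serum.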
In the case of Cc1occc(=O)c1O, the outcome is reported as “inactive”.
For CC1=CC(=O)CC(C)(C)C1(O)/C=C/C(C)=C\C(=O)O (centres undefined), the outcome was “inactive”.
With COS(C)(=O)=O the outcome was “inactive”.

Molecular target: Vitamin D3 receptor (Homo sapiens) (UniProt P11473)
Sequence (P11473 whole entry, looked up): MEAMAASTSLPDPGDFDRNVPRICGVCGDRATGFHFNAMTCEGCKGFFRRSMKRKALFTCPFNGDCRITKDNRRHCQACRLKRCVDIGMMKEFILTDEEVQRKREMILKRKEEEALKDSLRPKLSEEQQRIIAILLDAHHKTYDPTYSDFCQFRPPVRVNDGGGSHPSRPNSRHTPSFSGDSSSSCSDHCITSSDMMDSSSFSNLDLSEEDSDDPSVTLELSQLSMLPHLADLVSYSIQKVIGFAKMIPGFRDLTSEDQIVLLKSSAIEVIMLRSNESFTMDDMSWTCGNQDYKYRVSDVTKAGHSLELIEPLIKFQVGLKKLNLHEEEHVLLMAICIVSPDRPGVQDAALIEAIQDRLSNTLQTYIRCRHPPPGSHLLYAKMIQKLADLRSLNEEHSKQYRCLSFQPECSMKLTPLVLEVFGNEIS
Assay: qHTS assay for small molecule antagonists of vitamin D receptor signaling (AID 588541);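 further: receptor activated by calcitriol during compound treatment; on the % scale 0 is the no-effect control and ±100 the full control effect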
Conditions: HEK293T VDR-UAS-bla, beta-lactamase ratio, antagonist mode; series mostly up to 76.7 µM
In short: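 Antagonist-mode beta-lactamase reporter assay: HEK293T VDR-UAS-bla cells were exposed to titrated compound alongside 1-alpha,25-dihydroxyvitamin D3 at 3 nM final for 16 h. Values were normalized to the 50 nM agonist control and DMSO basal, with IC50 and efficacy from Hill equation fits.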
For Cc1occc(=O)c1O, the outcome was “inactive”.
For CC1=CC(=O)CC(C)(C)C1(O)/C=C/C(C)=C\C(=O)O (centres undefined), the outcome was “inactive”.
In the case of COS(C)(=O)=O, the outcome is reported as “inactive”.

Molecular target: Vitamin D3 receptor (Homo sapiens) (UniProt P11473)
Assay: qHTS assay for small molecule agonists of vitamin D receptor signaling (AID 588543);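 further: 0% = DMSO basal and 100% = reference agonist control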
Conditions: HEK293T VDR-UAS-bla, beta-lactamase ratio, 16 h; series mostly up to 76.8 µM
In short: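 Measured: β-lactamase reporter activity (CCF4, 405 nm excitation, 460/530 nm emission) in HEK293T VDR-UAS-bla cells after 16 h compound exposure at 37 °C. Normalization against 50 nM 1α,25-dihydroxyvitamin D3 and DMSO; Hill-fit EC50.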
With Cc1occc(=O)c1O the outcome was “inactive”.
With CC1=CC(=O)CC(C)(C)C1(O)/C=C/C(C)=C\C(=O)O (centres undefined) the outcome was “inactive”.
In the case of COS(C)(=O)=O, the outcome is reported as “inactive”.

Tested on: not listed separately
Assay: qHTS assay for small molecule agonists of retinoid X receptor alpha signaling (AID 588544);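 on activation: 0% = DMSO basal wells and 100% = reference agonist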
Conditions: HEK293T RXRa-UAS-bla, beta-lactamase reporter, 18 h; 530 nm emission
Cc1occc(=O)c1O gave a max response of -12.3%.
With CC1=CC(=O)CC(C)(C)C1(O)/C=C/C(C)=C\C(=O)O (centres undefined) the max response was -10.1%.
For COS(C)(=O)=O, the max response was -12%.

Molecular target: Retinoic acid receptor RXR-alpha (Homo sapiens) (UniProt P19793)
Sequence (P19793 whole entry, looked up): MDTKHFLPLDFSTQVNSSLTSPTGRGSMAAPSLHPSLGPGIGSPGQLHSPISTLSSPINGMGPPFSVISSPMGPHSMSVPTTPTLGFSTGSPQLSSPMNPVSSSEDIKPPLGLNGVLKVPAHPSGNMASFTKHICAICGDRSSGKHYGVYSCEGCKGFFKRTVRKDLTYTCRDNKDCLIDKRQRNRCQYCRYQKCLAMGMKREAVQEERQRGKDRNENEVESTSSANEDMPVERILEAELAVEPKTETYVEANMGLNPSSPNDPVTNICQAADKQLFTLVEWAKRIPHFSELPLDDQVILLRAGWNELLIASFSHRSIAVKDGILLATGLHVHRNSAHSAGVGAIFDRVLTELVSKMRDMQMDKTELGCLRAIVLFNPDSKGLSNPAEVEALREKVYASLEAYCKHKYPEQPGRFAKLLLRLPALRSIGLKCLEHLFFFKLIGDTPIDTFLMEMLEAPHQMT
Assay: as above
Conditions: HEK293T RXRa-UAS-bla, beta-lactamase reporter, 18 h; series mostly up to 76.7 µM
For Cc1occc(=O)c1O, the outcome was “inactive”.
For CC1=CC(=O)CC(C)(C)C1(O)/C=C/C(C)=C\C(=O)O (centres undefined), the outcome was “inactive”.
For COS(C)(=O)=O, the outcome was “inactive”.

Molecular target: Thyroid hormone receptor beta (Homo sapiens) (UniProt P10828)
Sequence (P10828 whole entry, looked up): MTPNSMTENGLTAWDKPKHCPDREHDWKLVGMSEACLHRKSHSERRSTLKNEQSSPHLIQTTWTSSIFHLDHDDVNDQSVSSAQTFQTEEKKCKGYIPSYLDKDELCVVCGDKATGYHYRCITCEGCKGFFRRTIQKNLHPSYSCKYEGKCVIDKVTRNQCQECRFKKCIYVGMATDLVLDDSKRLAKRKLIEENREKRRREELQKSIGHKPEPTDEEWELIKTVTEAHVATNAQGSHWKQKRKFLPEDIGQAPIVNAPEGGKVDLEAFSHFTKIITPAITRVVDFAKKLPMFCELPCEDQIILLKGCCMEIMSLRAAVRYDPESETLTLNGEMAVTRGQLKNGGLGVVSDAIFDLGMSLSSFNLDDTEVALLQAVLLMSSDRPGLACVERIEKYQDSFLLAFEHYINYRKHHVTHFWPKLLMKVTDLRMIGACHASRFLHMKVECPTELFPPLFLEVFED
Assay: qHTS assay for small molecule agonists of thyroid hormone receptor beta signaling (AID 588545)
Conditions: TR-UAS-bla GripTite HEK 293, beta-lactamase ratio, agonist mode, 18 h, percent of T3 response, DMSO as zero; series mostly up to 76.7 µM
In short: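 Agonist-mode beta-lactamase reporter assay, HEK 293 cells, 2% charcoal/dextran FBS; cells plated 4 hrs, compound 18 hrs at 37 C, CCF4 2 hrs RT. Normalized to 10 nM T3 (100%) and DMSO (0%); Hill fit gives EC50, efficacy.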
With Cc1occc(=O)c1O the outcome was “inactive”.
With CC1=CC(=O)CC(C)(C)C1(O)/C=C/C(C)=C\C(=O)O (centres undefined) the outcome was “inactive”.
With COS(C)(=O)=O the outcome was “inactive”.

Tested on: not listed separately
Assay: qHTS assay for small molecule antagonists of retinoid X receptor alpha signaling (AID 588546; active means well fitted inhibition curve with a large enough effect in the signal ratio, with a control signal flat, not every such curve was filed as active; the % refers to the signal ratio;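 further: cells stimulated with 9-cis-retinoic acid as agonist; on the % scale 0 is the no-effect control and ±100 the full control effect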)
Conditions: HEK293T RXRa-UAS-bla, beta-lactamase ratio, antagonist mode; measured here: W530 green channel, cytotoxicity proxy
In short: (§1)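 Beta-lactamase reporter inhibition, read as CCF4 fluorescence ratio (ex 405, em 460/530 nm) after 2 h at RT. HEK293T UAS-bla cells, 2500/well, were stimulated with 9-cis-RA at 500 or 100 nM final alongside test compound for 18 h at 37 C.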
Work on Cc1occc(=O)c1O yielded a max response of -0.914%.
CC1=CC(=O)CC(C)(C)C1(O)/C=C/C(C)=C\C(=O)O (centres undefined) showed a max response of -3.21%.
For COS(C)(=O)=O, the max response was -12.9%.

Molecular target: Retinoic acid receptor RXR-alpha (Homo sapiens) (UniProt P19793)
Assay: as above
Conditions: HEK293T RXRa-UAS-bla, beta-lactamase ratio, antagonist mode
In short: as §1
In the case of Cc1occc(=O)c1O, the max response is reported as -8.46% (inactive).
For CC1=CC(=O)CC(C)(C)C1(O)/C=C/C(C)=C\C(=O)O (centres undefined), the max response was 0.0259% (inactive).
In the case of COS(C)(=O)=O, the max response is reported as -3.69% (inactive).

Molecular target: Thyroid hormone receptor beta (Homo sapiens) (UniProt P10828)
Assay: qHTS assay for small molecule antagonists of thyroid hormone receptor beta signaling (AID 588547; active means well fitted inhibition curve with a large enough effect in the signal ratio, with a control signal flat, not every such curve was filed as active; the % refers to the signal ratio;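 further: cells stimulated with 0.4 nM T3 agonist during compound exposure; on the % scale 0 is the no-effect control and ±100 the full control effect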)
Conditions: TR-UAS-bla HEK293, beta-lactamase ratio, antagonist mode, 18 h
In short: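 Inhibition of T3-driven (0.4nM final) beta-lactamase reporter activity was measured over 0.59 nM to 92 uM compound after 18 h at 37 C. The cells were GripTite HEK293 TR-UAS-bla in charcoal/dextran-stripped serum, with CCF4 ratio read-out and IC50 from Hill fits.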
In the case of Cc1occc(=O)c1O, the activity change % (negative = inhibition) is reported as -20.8% (inactive).
For CC1=CC(=O)CC(C)(C)C1(O)/C=C/C(C)=C\C(=O)O (centres undefined), the activity change % (negative = inhibition) was -6.36% (inactive).
In the case of COS(C)(=O)=O, the activity change % (negative = inhibition) is reported as 2.2% (inactive).

Tested on: not listed separately
Assay: qHTS assay for small molecule activators of the nuclear factor-kappa B (NF-kB) signaling pathway (AID 651749; active means well fitted activation curve with a large enough effect in the signal ratio; the % refers to the signal ratio; further: % of control where 0% means no effect)
Conditions: NF-kB-bla ME-180 cells, beta-lactamase FRET ratio, 16 h; stronger effect = higher value
In short: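 Readout: beta-lactamase reporter driven by an NF-kB response element, detected fluorescently as loss of FRET. Cells were the ME-180 line, treated 16 hr at 37C with pin-transferred compound.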
With Cc1occc(=O)c1O the activation was -0.401% (inactive).
With CC1=CC(=O)CC(C)(C)C1(O)/C=C/C(C)=C\C(=O)O (centres undefined) the activation was 1.73% (inactive).
With COS(C)(=O)=O the activation was 0.279% (inactive).

Tested on: not listed separately
Assay: qHTS assay for small molecule disruptors of the mitochondrial membrane potential - 1 hr assay (AID 651754); further: on the % scale 0 is the no-effect control and ±100 the full control effect; nearly all actives have a fitted effect of over 35% in size
Conditions: series mostly up to 92.2 µM
In short: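 HepG2 cells, attached overnight, were exposed to compound for 1 hr at 37C, then stained 30 min with a potentiometric dye. Ratio of red aggregate (590nm) to green monomer (535nm) fluorescence reports membrane potential; collapse shifts signal toward green.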
In the case of Cc1occc(=O)c1O, the outcome is reported as “inactive”.
For CC1=CC(=O)CC(C)(C)C1(O)/C=C/C(C)=C\C(=O)O (centres undefined), the outcome was “inactive”.
For COS(C)(=O)=O, the outcome was “inactive”.

Tested on: not listed separately
Assay: qHTS assay for small molecule disruptors of the mitochondrial membrane potential - 5 hr assay (AID 651755); further: on the % scale 0 is the no-effect control and ±100 the full control effect; nearly all actives have a fitted effect of over 40% in size
Conditions: JC-1-type ratio dye; series mostly up to 92.2 µM
In short: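 HepG2, 2,000 cells/well, overnight attach; cpd or DMSO 5 hr, 37C/5% CO2; Mito-MPS 30 min 37C; fluor 490/535 + 540/590 nm.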
For Cc1occc(=O)c1O, the outcome was “inactive”.
With CC1=CC(=O)CC(C)(C)C1(O)/C=C/C(C)=C\C(=O)O (centres undefined) the outcome was “inactive”.
In the case of COS(C)(=O)=O, the outcome is reported as “inactive”.

Molecular target: Tumor necrosis factor (Homo sapiens) (UniProt P01375)
Sequence (P01375 whole entry, looked up): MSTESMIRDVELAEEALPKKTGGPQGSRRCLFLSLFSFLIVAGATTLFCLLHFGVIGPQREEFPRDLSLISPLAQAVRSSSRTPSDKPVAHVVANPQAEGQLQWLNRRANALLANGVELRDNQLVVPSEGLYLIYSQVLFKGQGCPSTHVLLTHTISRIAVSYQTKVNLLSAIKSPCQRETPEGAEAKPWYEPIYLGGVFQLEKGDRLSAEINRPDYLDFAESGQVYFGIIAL
Assay: qHTS assay to identify small molecules that stimulate Tumor Necrosis Factor-alpha (TNF-alpha) secretion (AID 651757; active means well fitted curve in the direction sought with a large enough effect in the signal ratio; the % refers to the signal ratio; further: 0% is about no effect)
Conditions: Human cells, HTRF 665/615 ratio; series mostly up to 92.2 µM
In short: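 THP-1 cells (3000/well) exposed to compounds 17 hrs at 37 C. Secreted TNF-alpha detected by HTRF with cryptate- and XL665-labeled anti-TNF-alpha antibodies after 3 hr at room temperature.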
In the case of Cc1occc(=O)c1O, the outcome is reported as “inactive”.
For CC1=CC(=O)CC(C)(C)C1(O)/C=C/C(C)=C\C(=O)O (centres undefined), the outcome was “inactive”.
For COS(C)(=O)=O, the outcome was “inactive”.
